This is part of a sample that, as a whole, favours compounds with a hit. Of some 83,000 tested, about 20% had one in any assay.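 The test compound was applied at a single concentration to cells in 96-well plates for 48 hours, and percent growth was recorded.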 Unmarked numbers belong to inactive results. Activity calls are given as the source filed them. The calls were made as follows: active = growth percent below 10; inactive = the rest.
Tests used:
Experiment in all cases: NCI-60 one-dose screen, 48 h (100 = growth as untreated, 0 = no growth, -100 = all killed)
SK-MEL-2 melanoma = settings: 10 µM unless noted
EKVX NSCLC = settings: 10 µM unless noted
SN12C renal = settings: 10 µM unless noted
UO-31 renal = settings: 10 µM unless noted
TK-10 renal = settings: 10 µM unless noted
ACHN renal = settings: 10 µM unless noted
CAKI-1 renal = settings: 10 µM unless noted
A498 renal = settings: 10 µM unless noted
CCRF-CEM leukemia = settings: 10 µM unless noted
MOLT-4 leukemia = settings: 10 µM unless noted
SR leukemia = settings: 10 µM unless noted
RPMI-8226 leukemia = settings: 10 µM unless noted
OVCAR-8 ovarian = settings: 10 µM unless noted
OVCAR-5 ovarian = settings: 10 µM unless noted
SK-OV-3 ovarian = settings: 10 µM unless noted
IGROV1 ovarian = settings: 10 µM unless noted
OVCAR-3 ovarian = settings: 10 µM unless noted
NCI/ADR-RES ovarian = settings: 10 µM unless noted
HS 578T breast = settings: 10 µM unless noted
OVCAR-4 ovarian = settings: 10 µM

| SMILES | growth (SK-MEL-2 melanoma) | growth (EKVX NSCLC) | growth (SN12C renal) | growth (UO-31 renal) | growth (TK-10 renal) | growth (ACHN renal) | growth (CAKI-1 renal) | growth (A498 renal) | growth (CCRF-CEM leukemia) | growth (MOLT-4 leukemia) | growth (SR leukemia) | growth (RPMI-8226 leukemia) | growth (OVCAR-8 ovarian) | growth (OVCAR-5 ovarian) | growth (SK-OV-3 ovarian) | growth (IGROV1 ovarian) | growth (OVCAR-3 ovarian) | growth (NCI/ADR-RES ovarian) | growth (HS 578T breast) | growth (OVCAR-4 ovarian) |
| --- | --- | --- | --- | --- | --- | --- | --- | --- | --- | --- | --- | --- | --- | --- | --- | --- | --- | --- | --- | --- |
| O=C1CC(c2ccccc2)Cc2nc3ccc(Br)cc3cc21 (stereo unspecified) | 45.2% | 36.3% | 32.2% | 41.4% | 73.4% | 34.3% | 30.7% | -12.4% (active) | 8.51% (active) | 10.5% | 13.1% | 50% | 24.1% | 27.2% | 47.6% | 22% | -28.4% (active) | 17.1% |  |  |
| N#C/C(C(=O)c1ccccc1)=C1/C(=O)Nc2ccc(Br)cc21 | 113% | 87.5% | 91.8% | 67.2% | 142% | 88.7% | 84% | 96.8% | 110% | 101% | 101% | 102% | 99.5% | 107% | 85.7% | 90.9% | 107% | 98.8% | 92.5% |  |
| COc1ccc(C=C2c3ccccc3-c3ccccc32)cc1 | 54.9% | 66.8% | 61.6% | 54.3% | 68.6% | 58.4% | 49% | 15.7% | 57.7% | 52.3% | 23.4% | 68.2% | 67.1% | 92.4% | 60.6% | 58.3% | 18% | 20.2% | 56.3% |  |
| C=C(C)[C@@H]1CC[C@]2(C(=O)OC)CC[C@]3(C)[C@H](CC[C@@H]4[C@@]5(C)CC/C(=N\OCCC(=NCCC#N)NOCCC#N)C(C)(C)[C@@H]5CC[C@]43C)[C@@H]12 | 36.2% [100 µM] | 53.1% [100 µM] | -71.9% [100 µM] (active) | 19% [100 µM] | 37.9% [100 µM] | 13.9% [100 µM] | 18.5% [100 µM] | -0.384% [100 µM] (active) | 7.42% [100 µM] (active) | -26.8% [100 µM] (active) | 1.86% [100 µM] (active) | 3.28% [100 µM] (active) | 13.2% [100 µM] | 50.6% [100 µM] | 34.6% [100 µM] | 18.8% [100 µM] | -34.5% [100 µM] (active) | 17.1% [100 µM] | 24.3% [100 µM] |  |
| C[C@H]1[C@H](C)CC[C@]2(C(=O)O)CC[C@]3(C)C(=CC[C@@H]4[C@@]5(C)C/C(=C/c6cccnc6)[C@H](O)C(C)(C)[C@@H]5CC[C@]43C)[C@H]12 | -28.1% [100 µM] (active) | 15.8% [100 µM] | 3% [100 µM] (active) | -77% [100 µM] (active) | 8.85% [100 µM] (active) | 4.57% [100 µM] (active) | 7.71% [100 µM] (active) | 19% [100 µM] | -1.43% [100 µM] (active) | 2.42% [100 µM] (active) | 25.4% [100 µM] | -4.1% [100 µM] (active) | 12.4% [100 µM] | -13.7% [100 µM] (active) | 5.9% [100 µM] (active) | 7.23% [100 µM] (active) | -39% [100 µM] (active) | 1.11% [100 µM] (active) | 4.34% [100 µM] (active) |  |
| COc1cc(-c2cc(-c3ccc(Nc4ncnc5cc(Cl)ccc45)cc3)nc(N3CCCCC3)n2)cc(OC)c1OC | 91% | 102% | 90.9% | 80% | 111% | 96.8% | 93.1% | 89.5% | 107% | 90.8% | 90.9% | 109% | 88.9% | 96.1% |  | 90.5% | 107% | 104% | 98.7% |  |
| CC1=CCc2ccccc21 | 140% | 110% | 88% | 70.8% | 103% | 98.6% | 87.7% | 89.9% | 94.3% | 97% | 98.6% | 95% | 101% | 102% | 101% | 88.5% | 106% | 98.1% | 98.3% |  |
| c1cc2ccc3cc2cc1CNCCN1CCNCc2ccc4ccc(cc4c2)CNCCN(CCNC3)CCNCc2ccc3ccc(cc3c2)CNCC1 | -9.83% (active) | 48.7% | 1.52% (active) | 82.4% | 75.2% | 91.2% | 93.8% | 100% | 51% |  | 10.1% | 7.69% (active) | 69.3% | 0.497% (active) |  | 21.9% | -1.21% (active) | 99% | 48.4% | -7.14% (active) |
| Cc1cccc(C[C@H](NC(=O)Nc2ccc(C)cc2F)C(=O)N[C@@H]2C(=O)N3C[C@H](O)C[C@H]3C(=O)N3CCN(C)C[C@H]3C(=O)N[C@@H](C)C(=O)N3C[C@H](C)C[C@H]3C(=O)O[C@H]2C)c1 | 39.9% | 69.6% | 21.5% | 93% | 94.1% | 106% | 82.1% | 32.8% | 62.5% |  | 34.5% | 28.2% | 50.8% | 42.7% |  | 52.3% | 24.4% | 114% | 50.8% | 12.9% |
| COc1cc2c(c(OC)c1OC)-c1ccc(NNC(N)=S)c(=O)cc1[C@@H](NC(C)=O)CC2 | -8.39% (active) | 51.2% | 35.9% | 50.8% | 58.7% | 46.3% | 37.5% | 46.6% | 20.8% |  | 13.2% | -11.9% (active) | 6.26% (active) | 31.5% | 7.84% (active) |  | -56.8% (active) | 87.4% | 52.1% |  |
| O=C1C(Cl)=C(Nc2ccc3cn[nH]c3c2)C(=O)c2ccccc21 | -28.6% (active) | -64.7% (active) | -42.9% (active) | -97.7% (active) | 19.8% | 41.1% | -94.4% (active) | 93% |  | -38.4% (active) | -52% (active) | -54.7% (active) | -58.2% (active) | -37.9% (active) | 87.2% | -83.5% (active) | -100% (active) | -67.5% (active) | -50.4% (active) | -98.9% (active) |
| Cc1ccc(NC(=S)/N=c2/n(-c3ccccc3)nc3n2CCN3C2=NCCN2)cc1 | 109% | 113% | 100% | 92.4% | 97.5% | 106% | 86% | 81.2% | 102% |  | 112% | 104% | 105% | 98.2% | 114% | 120% | 129% | 112% | 111% |  |
| Oc1c(CNCCNCc2cc(Cl)cc(Cc3ccccc3)c2O)cc(Cl)cc1Cc1ccccc1 | 27.1% | 24% | 19.1% | -20% (active) | 36.8% | 10.3% | 6.39% (active) | 36.2% |  | 18.2% | 5.69% (active) | 20.8% | 14.3% | 52.9% | 15.4% | 12.8% | 29.5% | 8.69% (active) | 40.7% | 27.1% |
| COc1ccc(C2CC(c3ccc4ccccc4c3)=NN2c2nc(O)c(C3=c4cc(OC)ccc4=NC3=O)s2)cc1 (stereo unspecified) | -69.6% (active) | -67.3% (active) | -56% (active) | -77.3% (active) | -71% (active) | -51.2% (active) | -59.6% (active) | -83.2% (active) | 8.68% (active) |  | -30.5% (active) | 1.78% (active) | -34.6% (active) | 0.651% (active) |  | -18.5% (active) | -55.5% (active) | 57% | -7.14% (active) | -45.8% (active) |
| CC[C@]12C=CCN3CC[C@@]4(c5ccc(OC)cc5N(C)[C@H]4[C@@](O)(C(=O)OC)[C@@H]1OC(=O)CCC(=O)O[C@H]1CC[C@H]4[C@@H]5CCC6=CC(=O)CC[C@@H]6[C@H]5CC[C@]14C)[C@@H]32 | -79.8% [100 µM] (active) | 16.1% [100 µM] | 7.65% [100 µM] (active) | -7.86% [100 µM] (active) | 12.4% [100 µM] | -0.641% [100 µM] (active) | 6.42% [100 µM] (active) | -15.8% [100 µM] (active) | 5.61% [100 µM] (active) |  | 10.5% [100 µM] | -22.1% [100 µM] (active) | 26.4% [100 µM] | 23.7% [100 µM] | 13.2% [100 µM] | -46.3% [100 µM] (active) | 8.48% [100 µM] (active) | 10.8% [100 µM] | 4.75% [100 µM] (active) |  |
